# Bioassay records (PubChem BioAssay)
# VP16 counter – counter-screen for ROR gamma inhibitors: Gal4-VP16 reporter; Drosophila S2 Gal4-VP16 UAS-luciferase, luminescence, 20 h; Potency, µM (doses to about 53.6 µM), for inactives: at the highest dose activity, negative = inhibition, most hits filed as inhibitors; 310,000 compounds, 3.5% hits;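 note: Gal4-VP16 expression switched on by copper sulfate through the metallothionein promoter; % is set by controls: 0 for no effect and ±100 for the full control effect; nearly all actives have a fitted effect of over 50% in size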
# RORg inh – blocks mouse ROR gamma transcriptional activity; 310,000 compounds, 5.4% hits; AID 2551; Potency, µM (doses to about 53.6 µM), without a hit: top-dose activity change, negative = inhibition, usual class: inhibitors; Drosophila S2 Gal4-RORgamma UAS-luciferase reporter, 20 h; note: % is set by controls: 0 for no effect and ±100 for the full control effect; nearly all actives have a fitted effect of over 60% in size
# Target sequence (P51450 whole entry, looked up, the tested form may be a part): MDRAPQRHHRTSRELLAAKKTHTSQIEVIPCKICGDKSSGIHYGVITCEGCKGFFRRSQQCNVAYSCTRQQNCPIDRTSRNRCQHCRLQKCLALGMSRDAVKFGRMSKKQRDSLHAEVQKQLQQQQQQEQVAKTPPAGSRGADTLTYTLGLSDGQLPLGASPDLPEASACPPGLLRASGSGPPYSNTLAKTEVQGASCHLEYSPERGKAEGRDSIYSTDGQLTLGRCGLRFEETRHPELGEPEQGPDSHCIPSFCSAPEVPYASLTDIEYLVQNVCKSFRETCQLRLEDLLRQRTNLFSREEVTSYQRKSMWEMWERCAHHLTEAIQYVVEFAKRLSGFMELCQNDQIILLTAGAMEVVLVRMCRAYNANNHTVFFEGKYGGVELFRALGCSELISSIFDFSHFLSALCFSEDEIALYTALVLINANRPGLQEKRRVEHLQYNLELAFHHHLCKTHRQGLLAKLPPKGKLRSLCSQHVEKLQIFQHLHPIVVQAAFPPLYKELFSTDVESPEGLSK
#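 Luminescence from a UAS-regulated Photinus luciferase reporter in stably transfected Drosophila Schneider cells is measured; decreased signal marks ROR gamma inhibition. Fusion expression is induced by 700 uM copper sulfate for 20 hr.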
# ELG1 repair inh – blocks ELG1-dependent DNA repair in HEK293T cells; HEK293T ELG1-luciferase reporter, luminescence, 16 h; DNA damage induced by 5-fluorouridine; Potency, µM (highest dose often 46.1 µM), for inactives: at the highest dose activity change, negative = inhibition, actives largely listed as inhibitors; 330,000 compounds, 2.3% hits; AID 504467; note: % is set by controls: 0 for no effect and ±100 for the full control effect; nearly all actives have a fitted effect of over 55% in size
#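 5-Fluorouridine DNA damage + compound/DMSO, 2,000 cells/well, 16 h, 37 °C/5% CO2. ONE-Glo, 30 min RT, luminescence. Readout = decrease in reporter signal.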
# MCF10A rerep – inducers of DNA re-replication in MCF 10A breast cells. Potency, µM (highest dose often 46.1 µM), without a hit: at the top dose activity, positive = re-replication, hits mostly activators. MCF 10A DNA re-replication, Hoechst nuclear intensity, 48 h. 350,000 compounds, 2.9% hits. AID 624296; note: % of control where 0% means no effect; nearly all actives have a fitted effect of over 50% in size
# SW480 rerep – induces DNA re-replication in SW480 colon adenocarcinoma cells; SW480 DNA re-replication, Hoechst DNA content imaging, 48 h; Potency, µM (doses to about 46.1 µM), for the others: top-dose re-replication activation, actives largely listed as activators; 340,000 compounds, 1.8% hits; note: % of control where 0% means no effect; nearly all actives have a fitted effect of over 55% in size
#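 250 cells/well; 23 nL cpd via pin tool; 48 hr, 37 C, 5% CO2; Hoechst 40 min; imager read of total nuclear intensity, ex 405/em 500-530 nm.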
# * = called active by the depositor; u = inconclusive; x = not tested or not shown; [ ] = another dose, or the depositor's remark. Sampled rows, rich in hits. Any-hit rate of the full collection: about 10%. Calls come from the whole dose curve; as a rule, active = well fitted curve in the direction sought with a large enough effect; inconclusive = small, poorly fitted or top-dose-only effect, or another doubt; inactive = no such curve, though single readings can be large; an effect the other way counts as inactive or inconclusive. Potency is the fitted concentration of half-maximal effect.
SMILES,VP16 counter,RORg inh,ELG1 repair inh,MCF10A rerep,SW480 rerep
O=C(CNC(=S)N(Cc1ccc(F)cc1)C1CCCCC1)NCC1CCCO1 (stereo unspecified),9%,-16%,9%,-5%,-4%
NC1(C(=O)O)C[C@@H](C(=O)O)[C@H](C(=O)O)C1,-9%,0%,x,x,x
Cc1ccc(N=Cc2cc3c(cc2O)OC(N)=C(C#N)C3c2ccccc2)cc1 (stereo unspecified),u,u,-3%,18µM*,u
Cc1c(NC(=S)NC(=O)Cc2ccccc2)cccc1C(=O)O,-3%,1%,-4%,3%,-9%
COC(=O)CCC(=O)NNC(=O)c1ccc(Cl)cc1Cl,-14%,11µM*,15%,-5%,-2%
CC(=O)c1cccc(NC(=O)c2ccc3c(=O)n4c(nc3c2)CCCCC4)c1,5µM*,2.5µM*,-20%,10%,-1%
Cc1cc(N2CCCC(C(=O)Nc3cccc4ccccc34)C2)n2ncnc2n1 (stereo unspecified),6%[10 µM],26%,u,-1%,-5%
Nc1nc(Sc2c([N+](=O)[O-])cc(C(F)(F)F)cc2[N+](=O)[O-])n[nH]1,16µM*,10µM*,9%,u,u
CC(=O)Nc1ccc(N2CCN(C(=O)c3cccs3)CC2)cc1,1%,11%,8%,2%,11%
CCOc1ccccc1OCC(=O)NN=C1CCCC(=O)C1,x,x,1%,1%,5%
O=C(CCN1C(=O)[C@@H]2Cc3ccccc3CN2C1=O)N[C@@H](C(=O)O)c1ccccc1,-2%,-17%,12%,-1%,1%
Cc1nn(Cc2ccccc2Cl)c2sc(C(=O)Nc3ccccc3N3CCOCC3)cc12,-23%,37%,23µM*,9.2µM*,174%
C=C(C)COc1ccc(-c2[nH]ncc2-c2ccc(OC)c(OC)c2)c(O)c1,2.5µM*,1.8µM*,21µM*,5.2µM*,2.9µM*
Cc1cc(OCC(=O)NNC(=S)NC(=O)c2ccc(Br)o2)ccc1Cl,-21%,7.9µM*,-4%,7%,5%
COc1ccccc1-c1cc(C(F)(F)F)nc(S(=O)(=O)CCCC(=O)Nc2cccnc2Cl)n1,8.9µM*,4µM*,u,u,u
COCCNS(=O)(=O)c1ccc2c3c(cccc13)C(=O)N2C,-1%,-23%,u,-4%,2%
CC(C)OC(=O)/C(=C\c1cccc2ccccc12)NC(=O)c1ccccc1,-3%,20%,u,u,-20%
COc1ccccc1-c1cccc([C@@H]2C[C@H]3[C@H](CON3C)CN2C(=O)CCc2ccccc2)c1,x,x,x,-18%,u
O=C(CSc1ncccc1C(=O)O)c1ccc2ccccc2c1,2.2µM*,11µM*,u,18%,-6%
CCN(CC)S(=O)(=O)c1ccc(OC)c(NC(=O)c2ccc(-n3cncn3)c([N+](=O)[O-])c2)c1,x,x,u,-1%,-1%
NS(=O)(=O)c1ccc(CCNC(=O)NC2(C(F)(F)F)Oc3ccccc3O2)cc1,u,11µM*,-11%,u,-5%
CCC(c1nnc(SCC(=O)Nc2ccc(NC(C)=O)cc2)n1Cc1ccccc1)N(C)C (stereo unspecified),1%,1%,5%,1%,1%
COc1ccc(S(=O)(=O)N2CC(C(=O)O)Oc3ccccc32)cc1 (stereo unspecified),0%,0%,0%,-1%,-10%
Cc1ccccc1OCc1nnc(SCC(=O)O)n1-c1cccc(Cl)c1,0%,10%,-8%,u,3%
O=[N+]([O-])c1cccc(-c2nc(-c3cccs3)c(-c3cccs3)[nH]2)c1,-23%,43%,u,-38%,u
SMILES,VP16 counter,RORg inh,ELG1 repair inh,MCF10A rerep,SW480 rerep
CC[C@H](C)[C@H](NC(=O)CNC(=O)[C@@H](NC(=O)[C@@H](NC(=O)[C@H](Cc1ccc(O)cc1)NC(=O)[C@H](CC(C)C)NC(=O)[C@H](C)NC(=O)[C@H](CCC(N)=O)NC(=O)CNC(=O)[C@@H]1CCCN1C(=O)CNC(=O)[C@H](Cc1ccccc1)NC(=O)[C@H](Cc1cnc[nH]1)NC(=O)[C@@H](NC(=O)CNC(=O)[C@H](CCCNC(=N)N)NC(=O)[C@H](CCCNC(=N)N)NC(=O)[C@@H](NC(=O)[C@H](CC(N)=O)NC(=O)[C@@H](N)CS)[C@@H](C)O)[C@@H](C)CC)[C@@H](C)O)[C@@H](C)O)C(=O)O,-5%,9%,x,x,x
S=C(NC12CC3CC(CC(C3)C1)C2)N1CCCC1,u,14µM*,20%,u,u
Cc1ccccc1S(=O)(=O)Cc1ccc(C(=O)N2CCN(c3cccc(C)c3C)CC2)o1,3%[0.365 µM],30%,7.3µM*,2.3µM*,4.1µM*
O=C1C2C3c4ccccc4C(c4ccccc43)C2c2nc3ccccc3n21 (stereo unspecified),-4%,-15%,16µM*,u,8%[9.22 µM]
CCc1ccc(C2=NN(CCC(=O)NCc3cccs3)C(=O)CC2)cc1,-22%,u,-5%,0%,-12%
Cc1ccc(-c2cn3c(=O)cc(C)[nH]c3n2)cc1,7.9µM*,7.9µM*,u,0%,-9%
CC(C)(C)c1cc(NC(=O)c2ccco2)n(-c2ccccc2)n1,-13%,0%,0%,-2%,2%
O=C(CCCOc1ccccc1)NC(=S)Nc1ccccc1,u,10µM*,-2%,2%,11%
CCC(=NCCc1c(C)[nH]c2ccccc12)C1=C(O)CC(c2ccccc2)CC1=O (stereo unspecified),-6%,41%,8.2µM*,4.1µM*,10µM*
CCC1CN(C(=O)N2CCC(C(=O)NCCc3ccccc3OC)CC2)c2ccccc2O1 (stereo unspecified),7%,22%,u,u,1%
O=C(CSc1nc2ccccc2c(=O)n1CCCN1CCOCC1)NC12CC3CC(CC(C3)C1)C2,-16%,14µM*,8%,u,-23%
COc1ccccc1CNC(=S)NCc1ccc(Cl)cc1,7.1µM*,4µM*,3%,8%,-18%
CCCCn1c(N)c(N(CC)C(=O)c2cnc(C)cn2)c(=O)[nH]c1=O,x,x,6%,5%,3%
Cc1ccc(Nc2nc(N3CCOCC3)nc(N3CCOCC3)n2)cc1C,0%,-13%,u,u,-8%
CCc1nnc(NC(=O)CSc2nnc(-c3ccccc3O)n2CC)s1,0%,1%,1%,-4%,-3%
N#C/C(=C\c1ccc(N2CCOCC2)c([N+](=O)[O-])c1)c1nc2ccccc2[nH]1,u,u,u,10%,-42%
COc1cccc(/C=N/Nc2nc(Nc3ccccc3)nc(-n3nc(C)cc3C)n2)c1O,2.5µM*,1.1µM*,2.6µM*,15µM*,5.8µM*
COc1ccc(S(=O)(=O)N2CCC(C(=O)N[C@H](C(=O)NC3CCCC3)C(C)C)CC2)cc1,-5%,4%,-1%,1%,-6%
COC(=O)[C@@]1(Cc2ccccc2)[C@H]2c3cc(C(=O)N(C)C)n(Cc4ccc(OC)c(OC)c4)c3C[C@H]2CN1C(=O)c1ccccc1,10%,16%,x,x,x
O=C1c2cccc3cccc(c23)C(=O)N1c1ccncc1,-11%,-6%,u,-2%,-9%
S=C1NCN(Cc2cccnc2)CN1,-4%,12%,-21%,-5%,-9%
O=C(COc1ccc(Cl)cc1)c1ccc(O)cc1O,1.4µM*,0.16µM*,u,9%,0%
